± gives the standard deviation of the averaged measurements.
Tested on: E. coli BW25113 marRABp lux reporter
Experiment: promoter activity interaction Z-score (Lux/OD deviation from empty-vector control); higher = stronger promoter induction by the compound
Protocol: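 E. coli BW25113 (wild type or ΔmarA/ΔsoxS/Δrob) carrying pTU175 luxCDABE promoter reporters was grown in LB in 384-well plates at 37°C with each of 94 compounds at 4 two-fold concentrations, in biological duplicates. Luminescence and OD600 were read every 30 min for 12 h and integrated as AUC over 8 h (0-8 h WT, 1-9 h mutants). Lux AUC was divided by OD AUC; the interaction score is the residual of a Huber robust fit of each promoter against the empty-vector control, then Z-transformed per promoter.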

| Compound | promoter activity interaction Z-score (17.3 µg/ml, genetic background: wild type) | promoter activity interaction Z-score (17.3 µg/ml, genetic background: ΔmarA) | promoter activity interaction Z-score (17.3 µg/ml, genetic background: Δrob) | promoter activity interaction Z-score (17.3 µg/ml, genetic background: ΔsoxS) | promoter activity interaction Z-score (34.5 µg/ml, genetic background: wild type) | promoter activity interaction Z-score (34.5 µg/ml, genetic background: ΔmarA) | promoter activity interaction Z-score (34.5 µg/ml, genetic background: Δrob) | promoter activity interaction Z-score (34.5 µg/ml, genetic background: ΔsoxS) | promoter activity interaction Z-score (69.1 µg/ml, genetic background: wild type) | promoter activity interaction Z-score (69.1 µg/ml, genetic background: ΔmarA) | promoter activity interaction Z-score (69.1 µg/ml, genetic background: Δrob) | promoter activity interaction Z-score (69.1 µg/ml, genetic background: ΔsoxS) | promoter activity interaction Z-score (138.1 µg/ml, genetic background: wild type) | promoter activity interaction Z-score (138.1 µg/ml, genetic background: ΔmarA) | promoter activity interaction Z-score (138.1 µg/ml, genetic background: Δrob) | promoter activity interaction Z-score (138.1 µg/ml, genetic background: ΔsoxS) | promoter activity interaction Z-score (18.1 µg/ml, genetic background: wild type) | promoter activity interaction Z-score (18.1 µg/ml, genetic background: ΔmarA) | promoter activity interaction Z-score (18.1 µg/ml, genetic background: Δrob) | promoter activity interaction Z-score (18.1 µg/ml, genetic background: ΔsoxS) | promoter activity interaction Z-score (36.3 µg/ml, genetic background: wild type) | promoter activity interaction Z-score (36.3 µg/ml, genetic background: ΔmarA) | promoter activity interaction Z-score (36.3 µg/ml, genetic background: Δrob) | promoter activity interaction Z-score (36.3 µg/ml, genetic background: ΔsoxS) | promoter activity interaction Z-score (72.6 µg/ml, genetic background: wild type) | promoter activity interaction Z-score (72.6 µg/ml, genetic background: ΔmarA) | promoter activity interaction Z-score (72.6 µg/ml, genetic background: Δrob) | promoter activity interaction Z-score (72.6 µg/ml, genetic background: ΔsoxS) | promoter activity interaction Z-score (145.1 µg/ml, genetic background: wild type) | promoter activity interaction Z-score (145.1 µg/ml, genetic background: ΔmarA) | promoter activity interaction Z-score (145.1 µg/ml, genetic background: Δrob) | promoter activity interaction Z-score (145.1 µg/ml, genetic background: ΔsoxS) |
| --- | --- | --- | --- | --- | --- | --- | --- | --- | --- | --- | --- | --- | --- | --- | --- | --- | --- | --- | --- | --- | --- | --- | --- | --- | --- | --- | --- | --- | --- | --- | --- | --- |
| O=C(O)c1ccccc1O [Salicylate] | 0.135 ± 0.01 | 0.0581 ± 0.22 | 0.184 ± 0.16 | -0.0106 ± 0.075 | 0.214 ± 0.13 | 0.401 ± 0.26 | 0.526 ± 0.052 | 0.404 ± 0.12 | 0.771 ± 0.2 | 0.666 ± 0.1 | 0.852 ± 0.25 | 0.352 ± 0.1 | 7.4 ± 0.11 | 8.571 ± 0.071 | 6.24 ± 1.4 | 6.09 ± 1.6 | – | – | – | – | – | – | – | – | – | – | – | – | – | – | – | – |
| Oc1cc(O)c2c(c1)O[C@@H](c1ccc(O)c(O)c1)[C@H](O)C2 [Catechin] | – | – | – | – | – | – | – | – | – | – | – | – | – | – | – | – | 0.176 ± 0.43 | -0.0258 ± 0.23 | 0.052 ± 0.11 | -0.135 ± 0.017 | -0.308 ± 0.32 | -0.311 ± 0.035 | -0.0876 ± 0.28 | -0.0441 ± 0.25 | 0.00953 ± 0.33 | -0.104 ± 0.28 | -0.105 ± 0.045 | -0.241 ± 0.033 | -0.286 ± 0.36 | -0.359 ± 0.22 | -0.128 ± 0.36 | -0.183 ± 0.067 |

Source: the supplement of paper PMC12282887
